In PubChem BioAssay:
Calls of active or inactive are those of the source. Unless noted, no rule for the calls is given here.

Legend:
[1] = compound effects on lung adenocarcinoma cell viability – A549, calcein-AM fluorescence, 48 h, basal, profiling panel (AID 1162); conditions: higher = more signal; also: test concentration not given here
[2] = compound effects on differentiated 3T3-L1 adipocyte viability – cell-based, 3T3-L1 adipocytes, calcein-AM fluorescence, 48 h, basal, profiling panel (AID 1163); conditions: 3T3-L1 adipocytes viability, higher = more signal; also: test concentration not given here
[3] = compound effects on hepatocellular carcinoma cell viability – HepG2, calcein-AM fluorescence, 48 h, basal, profiling panel (AID 1164); conditions: higher = more signal; also: test concentration not given here
[4] = compound effects on multiple myeloma cell viability – MM1S, calcein-AM fluorescence, 48 h, basal, profiling panel (AID 1165); conditions: higher = more signal; also: test concentration not given here
[5] = calcein-AM signal in unstimulated myeloma cells – cell-based, calcein-AM fluorescence, 48 h, PK04 Diversity Set, profiling panel (AID 1166); conditions: RPMI8226 myeloma viability, higher = more signal;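 also: cells grown under basal conditions without added stimulus; test concentration not given here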
[6] = JC-1 mitochondrial signal, unstimulated HepG2 cells – cell-based, JC-1 fluorescence, 24 h, 100 nL compound, profiling panel (AID 1167); conditions: HepG2 mitochondrial potential, higher = more signal; also: test concentration not given here
[7] = JC-1 mitochondrial signal, unstimulated adipocytes – cell-based, JC-1 fluorescence, 3T3-L1 adipocytes, 24 h, 100 nL compound, profiling panel (AID 1168); conditions: JC-1 mitochondrial fluorescence, higher = more signal, called active from +8 up or from −8 down; also: test concentration not given here
[8] = JC-1 mitochondrial signal, unstimulated myeloma cells – cell-based, JC-1 fluorescence, RPMI8226, 24 h, 100 nL compound, profiling panel (AID 1169); conditions: JC-1 mitochondrial potential fluorescence, higher = more signal; also: test concentration not given here
[9] = JC-1 mitochondrial signal, unstimulated MM1S myeloma – cell-based, JC-1 fluorescence, 24 h, 100 nL compound, profiling panel (AID 1170); conditions: MM1S mitochondrial potential, higher = more signal; also: test concentration not given here
[10] = resazurin metabolic signal in A549 cells – cell-based, resazurin fluorescence, 24 h, PK04 Diversity Set, profiling panel (AID 1171); conditions: A549 viability, higher = more signal, called active from +8 up or from −8 down; also: test concentration not given here
[11] = resazurin metabolic signal in HepG2 cells – cell-based, resazurin fluorescence, 24 h, PK04 Diversity Set, profiling panel (AID 1172); conditions: HepG2 viability, higher = more signal; also: test concentration not given here
[12] = budding yeast growth changes without added modifier – OD600, strain BY4716, 24 h, basal condition, primary screen (AID 1173); conditions: S. cerevisiae BY4716 growth, OD600, 24 h; higher = more signal, called active from +8 up or from −8 down
[13] = viability profiling in MM1S myeloma cells – cell-based, resazurin fluorescence, basal, 24 h, PK04 Diversity Set, profiling panel (AID 1174); conditions: higher = more signal, called active from +8 up or from −8 down; also: test concentration not given here
[14] = molecular target: Dihydroorotate dehydrogenase (quinone), mitochondrial (Plasmodium falciparum (isolate 3D7)) (UniProt Q08210); test: inhibition of P. falciparum DHODH – biochemical, C-terminal His tag, absorbance 600 nm, primary screen (AID 1175); conditions: PfDHODH enzyme, DCIP absorbance 600 nm; higher = more signal, called active from +8 up or from −8 down;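 also: recombinant parasite enzyme with a five histidine tag at its C terminus; test concentration not given here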
[15] = inhibition of PAO1 biofilm formation – strain PAO1, LB-PBS medium, absorbance 600 nm, primary screen (AID 1176); also: test concentration not given here; conditions: P. aeruginosa PAO1 growth/biofilm, A600, 12 h; higher = more signal
[16] = growth modulation of vineyard yeast isolate – strain RM11-1a, OD600, basal, 24 h, primary screen (AID 1177);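 also: cultures grown under basal conditions with no added stressor; test concentration not given here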; conditions: S. cerevisiae RM11-1a growth, OD600, 24 h; higher = more signal, called active from +8 up or from −8 down
[17] = growth of efflux-deficient E. coli DRC39 – strain DRC39, OD650, 24 h, E. coli filamentation inducers, primary screen (AID 1178);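 also: growth measured as culture turbidity by optical density at 650 nm; test concentration not given here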; conditions: E. coli DRC39 acrAB, higher = more signal, called active from +8 up or from −8 down
[18] = growth of efflux-deficient E. coli DRC39 – strain DRC39, OD650, 48 h, E. coli filamentation inducers, primary screen (AID 1179);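 also: screen aims at cell division blockers that make cells filament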; conditions: E. coli DRC39 delta-acrAB growth, higher = more signal, called active from +8 up or from −8 down
[19] = viability profiling in RPMI8226 myeloma cells – cell-based, resazurin fluorescence, basal, 24 h, PK04 Diversity Set, profiling panel (AID 1180); conditions: higher = more signal;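 also: RPMI8826 multiple myeloma cell line at 5000 cells per well; test concentration not given here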
[20] = molecular target: E3 ubiquitin-protein ligase XIAP (Homo sapiens) (UniProt P98170); test: small molecules binding XIAP protein – biophysical, small-molecule microarray, fluorescence 635 nm, primary screen (AID 1181); conditions: higher = more signal;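 also: score merges 667 nm emission and signal to noise over triplicate slides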
E3 ubiquitin-protein ligase XIAP (Homo sapiens), sequence (P98170 whole entry, looked up): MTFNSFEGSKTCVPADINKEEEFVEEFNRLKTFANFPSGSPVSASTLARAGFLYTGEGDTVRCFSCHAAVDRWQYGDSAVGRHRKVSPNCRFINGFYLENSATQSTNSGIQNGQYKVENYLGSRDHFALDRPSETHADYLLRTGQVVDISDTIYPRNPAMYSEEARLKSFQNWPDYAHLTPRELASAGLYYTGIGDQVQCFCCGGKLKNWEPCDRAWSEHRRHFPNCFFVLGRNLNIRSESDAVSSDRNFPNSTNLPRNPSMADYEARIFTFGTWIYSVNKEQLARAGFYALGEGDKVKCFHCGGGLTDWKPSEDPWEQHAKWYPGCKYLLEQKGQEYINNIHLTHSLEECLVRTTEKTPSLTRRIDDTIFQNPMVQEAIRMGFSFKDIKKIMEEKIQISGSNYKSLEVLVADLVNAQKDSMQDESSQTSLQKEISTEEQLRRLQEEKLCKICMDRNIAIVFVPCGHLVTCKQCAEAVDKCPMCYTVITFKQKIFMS

Dihydroorotate dehydrogenase (quinone), mitochondrial (Plasmodium falciparum (isolate 3D7)), sequence (Q08210 whole entry, looked up): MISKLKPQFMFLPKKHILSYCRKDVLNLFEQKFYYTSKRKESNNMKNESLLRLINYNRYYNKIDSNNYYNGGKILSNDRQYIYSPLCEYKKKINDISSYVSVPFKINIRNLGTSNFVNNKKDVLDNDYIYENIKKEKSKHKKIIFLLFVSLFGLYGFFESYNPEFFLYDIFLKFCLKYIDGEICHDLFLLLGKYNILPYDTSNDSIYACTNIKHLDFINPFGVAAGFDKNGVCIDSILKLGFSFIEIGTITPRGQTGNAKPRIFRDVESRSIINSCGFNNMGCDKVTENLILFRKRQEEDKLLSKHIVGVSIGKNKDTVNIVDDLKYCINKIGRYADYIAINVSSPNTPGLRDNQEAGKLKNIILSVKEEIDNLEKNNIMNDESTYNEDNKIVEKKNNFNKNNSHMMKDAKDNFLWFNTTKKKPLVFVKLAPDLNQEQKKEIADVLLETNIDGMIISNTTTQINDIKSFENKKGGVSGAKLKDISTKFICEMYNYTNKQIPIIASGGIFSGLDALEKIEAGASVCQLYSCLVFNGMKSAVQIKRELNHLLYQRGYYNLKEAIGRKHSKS

Compound | z-score [1] | z-score [2] | z-score [3] | z-score [4] | z-score [5] | z-score [6] | z-score [7] | z-score [8] | z-score [9] | z-score [10] | z-score [11] | z-score [12] | z-score [13] | composite z-score [14] | z-score [15] | z-score [16] | z-score [17] | z-score [18] | z-score [19] | composite z-score [20]
O=C1C=C[C@@H](O)[C@@H]2[C@@H]3C(=O)N(c4ccc(F)cc4F)C(=O)[C@@H]3CC[C@@H]12 | 0.0767 | 0.244 | 1.04 | 0.157 | -1.1 | 0.991 | 0.46 (inactive) | -0.322 | 0.921 | -1.47 (inactive) | -0.862 | -1.76 (inactive) | -0.138 (inactive) | -1.11 (inactive) | 0.565 (inactive) | -2.01 (inactive) | -0.664 (inactive) | -0.52 (inactive) | -0.956 | -0.102
C#CCCCON=C1C[C@@H](O)[C@@H](O)[C@@H]2[C@@H]3C(=O)N(c4cccc(Oc5ccccc5)c4)C(=O)[C@@H]3CC[C@H]12 | 1.08 | 0.139 | 0.411 | 0.632 | 0.116 | 0.862 | 0.57 (inactive) | -0.263 | -1.29 | 0.19 (inactive) | 0.331 | -0.351 (inactive) | 1.08 (inactive) | -1.48 (inactive) | 0.553 (inactive) | -0.0064 (inactive) | 0.899 (inactive) | 0.401 (inactive) | 1.94 | -0.0832
COc1ccc(O[C@H]2C=C[C@@H](c3ccccc3)O[C@@H]2CON=C(C)CCN2CCc3nc(-c4ccccc4)c(-c4ccccc4)cc3C2)cc1 | 0.437 | 0.133 | 0.59 | -1.65 | -0.439 | 4.95 | -1.39 (inactive) | 0.965 | -0.214 | 0.621 (inactive) | 0.449 | -0.606 (inactive) | -0.159 (inactive) | 0.503 (inactive) | 0.135 (inactive) | 1.21 (inactive) | -0.166 (inactive) | -1.89 (inactive) | 0.382 | -0.0536
COc1cccc([C@H]2Oc3ccc(OC)cc3C(=NO[C@@H](C)c3cn([C@H](CO)Cc4ccccc4)nn3)[C@@H]2O)c1 | -0.53 | 1.3 | -0.55 | 0.738 | -0.631 | -1.22 | -1.1 (inactive) | -0.722 | 0.339 | -0.819 (inactive) | -1.02 | -0.0439 (inactive) | -0.162 (inactive) | 0.757 (inactive) | -0.102 (inactive) | -0.0779 (inactive) | -0.712 (inactive) | -2.86 (inactive) | 0.22 | -0.0367
